Compounds with a hit are over-represented: about 13% of the library has one in this group of screens.
FMDV inh: foot and mouth disease virus antiviral activity; FMDV antiviral cell-based qHTS; Potency, µM (top dose mostly 57.9 µM), most hits filed as inhibitors; actives 1.2% (n = 410,000); calls by dose curve; tested in HEK293T cells; note: read-out not given here; nearly all actives have a fitted effect of over 45% in size
Shiga inhibitor: inhibitors of Shiga toxin in Vero cells; AID 2315; actives 9.2% (n = 290,000); inhibition, % at 38.7 µM; Vero cells, Shiga toxin protein synthesis inhibition reporter; in the data active = inhibition mostly above about 28%, no sharp cut-off; inactive = mostly below about 43%
Marburg entry inh: Marburg virus entry inhibition; AID 540276; actives 1.8% (n = 300,000); Potency, µM (series often up to 37.8 µM), most hits filed as inhibitors; Marburg virus pseudotyped entry inhibition, cell reporter; calls by dose curve; tested in HEK293 cells
Lassa entry inh: inhibitors of Lassa virus binding or cell entry | Lassa virus pseudotype entry inhibition, cell reporter | Potency, µM (series often up to 37.9 µM), hits mostly inhibitors | actives 1.2% (n = 300,000) | AID 540256; calls by dose curve; tested in HEK293 cells; note: nearly all actives have a fitted effect of over 50% in size
HCV inh: inhibitors of hepatitis C virus infection | Huh7.5.1 HCVcc-Cre infection, luciferase reporter, 44 h | actives 3.4% (n = 340,000) | Potency, µM (titrated, usually from 41.8 µM), usual class: inhibitors | AID 651820; active = well fitted inhibition curve with a large enough effect; inconclusive = small, poorly fitted or top-dose-only effect, or another doubt; inactive = no such curve, though single readings can be large or run the other way
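Luciferase read-out (15 sec integration) after a 15 min room-temperature substrate step quantifies HCVcc-Cre infection. Cells, 1,000 per well, had compound added 4 h post-plating, then virus at ~0.5 moi, and were cultured 44 h.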
CHX counter: affects cycloheximide protein synthesis inhibition readout, counter-screen. cell reporter, cycloheximide protein synthesis inhibition counterscreen. actives 12% (n = 300,000). max response, %; in the data active = max response mostly above about 13%, no sharp cut-off; inactive = mostly below about 14%; note: read at 38.3 µM for the half of the compounds with a filed dose
A number is an active result; – = inactive; ? = inconclusive; · = no result shown; + = active, no number; ! = not active in a repeat; [ ] = another dose, or the depositor's remark.

SMILES	FMDV inh	Shiga inhibitor	Marburg entry inh	Lassa entry inh	HCV inh	CHX counter
Cc1cc(Nc2ccccc2)n(C(=O)c2ccc(Cl)cc2)n1	·	72	–	?	–	35
Cc1cc(C)n(-c2ccnc3cc(Cl)ccc23)n1	–	–	·	·	–	18
CCN(CC)C(=O)CN(c1cc2c(cc1OC)oc1ccccc12)S(=O)(=O)c1ccccc1	–	–	10µM	?	10µM	–
CCOC(=O)C1CCCCN1Cc1cccc(OC)c1OC (stereo not given)	·	–	–	–	–	–
CC(C)(C)c1ccc(CN2C3=NCCCN3c3ccccc32)cc1	?	–	2.59µM	?	31.6µM	–
COc1ccc(OCCOC(=O)Nc2ccccc2)cc1	–	–	–	–	–	–
Cc1cc(-c2nnc(CCC(=O)N(C)Cc3cccc4ccccc34)o2)no1	–	63	–	–	–	20
N#CCc1cnc2ccccc2n1	–	69	–	–	–	18
COc1ccccc1CNc1nc(Oc2cccc(F)c2)c2sccc2n1	–	·	·	·	·	·
NC1=C(Br)C(=O)c2ncccc2C1=O	4µM	·	2.5µM	?	?	·
COc1cccc(NC(=O)Cn2c(=O)n(-c3ccc(Cl)cc3)c(=O)c3sc4ccccc4c32)c1	–	·	–	–	·	·
O=C(NCc1nc2ccccc2[nH]1)c1ccc([N+](=O)[O-])cc1	–	–	·	·	–	–
COC(=O)CN1C(c2cccc(Cl)c2)=Nc2ccc(Cl)cc2C1c1ccccc1 (stereo not given)	–	–	–	–	–	–
COc1ccc(N2CCN(S(=O)(=O)/C=C/c3ccccc3)CC2)cc1	–	–	–	–	–	–
COc1ccccc1Oc1ccc(-c2cnc3ccccc3n2)cc1[N+](=O)[O-]	–	73	?	?	?	62
NC(=O)c1ncn([C@@H]2O[C@H](CO)[C@@H](O)[C@H]2O)n1	–	–	?	23µM!	–	–
COc1ccc(CN2CCCC(CO)(Cc3ccc(F)cc3)C2)c(OC)c1OC (stereo not given)	–	–	·	·	?	–
Cc1cccc(OCC(=O)NCCNC(=O)c2ccccn2)c1	–	–	–	–	–	–
Cc1ccc(C(=O)OCC(=O)NNC(=O)c2ccccc2)c(O)c1	–	–	–	–	–	–
CCCC(=O)Nc1ccc(NC(=O)c2ccccn2)cn1	–	–	–	?	–	23.5
CN(Cc1ccccc1)C(=O)Cn1c(=O)oc2cc(S(=O)(=O)NCc3ccccc3)ccc21	–	–	–	·	14µM	–
CCn1nc(C(=O)Nc2ccc3nc(C)sc3c2)c2ccccc2c1=O	–	–	–	–	–	18.6
Cc1ccn2c(=O)cc(CSc3nnc(C)s3)nc2c1	–	·	·	?	·	·
COc1cc2oc3ccccc3c2cc1N(CC(=O)N1CCCCC1)S(=O)(=O)c1ccc(C)cc1	–	–	14µM	?	?	–
CN(c1ccccc1)c1nc(N)c([N+](=O)[O-])c(Nc2ccccc2F)n1	–	–	·	·	5.6µM	19
SMILES	FMDV inh	Shiga inhibitor	Marburg entry inh	Lassa entry inh	HCV inh	CHX counter
CCCCCCC(=O)c1c(O)n(-c2ccc(OC)cc2)c(=O)[nH]c1=O (tested in a mixture with another compound)	–	–	·	·	–	–
O=C(Nc1ccon1)c1ccc(OC2CCCC2)cc1	–	92	?	?	–	64
C#CCNC(=O)c1ccc2sc([C@H]3C[C@H](O)[C@@H](CO)O3)nc2c1	–	·	·	·	·	·
O=[N+]([O-])c1ccc(S(=O)(=O)NCCCc2ccccc2)cc1	–	·	?	–	–	·
Nc1ccc2c(c1)[nH]c(=O)c1cc(N)ccc12	–	·	·	·	·	·
Cc1cccnc1NC(=O)c1ccc2nc(N)sc2c1	–	72.5	?	–	–	27.7
O=C(/C=C/c1ccco1)NC(=S)Nc1ccc(N2CCCC2)cc1	–	–	–	?	–	–
COc1ccc(/C=C2\SC(N)=NC2=O)cc1Br	–	·	–	–	–	19.2
COc1ccc(NC(=S)NC(=O)C2CCC2)cc1	–	43	·	·	–	40
Cc1nc2ccccc2c(=O)n1NC(=O)c1ccccc1F	–	–	·	·	–	–
COC(=O)c1ccc(NC(=O)CNC(=O)C2CCCCC2)cc1	·	–	–	?	–	–
CCc1ccccc1NC(=O)c1cc(-c2ccco2)on1	–	–	–	–	–	–
Cc1nc2ccc(N=NC3=C(O)CC(C)(C)CC3=O)cc2s1	–	110	?	–	–	96
Cc1cc(C(=O)Nc2ccccc2-c2nc(CNC(=O)c3ccccc3Cl)c(C)o2)c(C)o1	–	·	·	·	·	·
CCS(=O)(=O)Nc1ccc(C2=NN(C(=O)c3ccco3)C(c3ccc(C)cc3)C2)cc1 (stereo not given)	?	–	?	16.4µM	?	–
CCOC(=O)N1CCN(S(=O)(=O)c2ccc(C)c([N+](=O)[O-])c2)CC1	–	–	?	–	–	–
CSc1ccc(CN2CCC(C)(Oc3ccc(CC#N)cc3)C2)cc1 (stereo not given)	–	·	·	·	·	·
Oc1ccc2c3c1O[C@H]1c4[nH]c5c(c4C[C@@]4(O)[C@@H](C2)N(CC2CC2)CC[C@]314)C[C@]1(O)[C@H]2Cc3ccc(O)c4c3[C@@]1(CCN2CC1CC1)[C@@H]5O4	–	·	–	·	·	·
Cc1nc(N2CCN(C(=O)c3ccco3)CC2)c(C#N)c2c1CCCC2	–	–	–	–	?	–
CCOC(=O)CC(NC(=O)CCc1c(C)nc2nc(C)nn2c1C)c1ccc(C)cc1 (stereo not given)	–	–	–	–	–	–
CCOC(=O)Cc1nc2ccccc2[nH]1	–	–	–	–	–	–
COc1ccc(OC)c(Nc2nc(N(C)c3ccccc3)nc(N)c2[N+](=O)[O-])c1	–	–	·	·	5µM	–
CCOC(=O)CSc1cc(C)nc(N)n1	–	–	–	–	–	–
CCOC(=O)C1CCCN(C(=O)C2CCN(Cc3nc(-c4ccc(Cl)cc4)oc3C)CC2)C1 (stereo not given)	?	·	·	·	11µM	·
COc1cccc(-c2cc(C(=O)Nc3c(C)nn(Cc4ccccc4)c3C)no2)c1	–	–	?	–	10µM	–
SMILES	FMDV inh	Shiga inhibitor	Marburg entry inh	Lassa entry inh	HCV inh	CHX counter
COc1ccc(C(=O)O)cc1OC	–	·	·	·	–	·
CCCCNc1ncnc2c1cnn2Cc1ccc(Cl)cc1	–	–	·	·	?	–
CC(C)(O)c1cc(=O)sc2nc3ccccc3n12	–	70	–	?	–	32
O=C(N/N=C/c1ccccn1)c1ccc(Cl)c(Cl)c1	·	69	·	·	·	44
CCCC/C=C1/CCC(CN(C)C)C1=O (stereo not given)	28µM	·	–	–	?	·
CC(=O)NCCC(=O)Nc1sc2c(c1-c1nc3ccccc3[nH]1)CCCC2	–	–	–	–	11.2µM	–
O=C(NCCc1ccc(C(F)(F)F)cc1)C1COc2ccccc2O1 (stereo not given)	–	112	–	–	–	42
c1cc(-c2nnn(CCOCCn3nnc(-c4ccncc4)n3)n2)ccn1	–	–	·	·	–	–
Cc1ccc(NS(=O)(=O)c2ccc(C3CCCCC3)cc2)cc1	–	–	?	–	?	–

Screening data as filed in PubChem BioAssay.
